Results filed as inconclusive are left out. Entries that show only a call come without a potency. Activity calls are given as the source filed them. Calls come from the whole dose curve; as a rule, active = well fitted inhibition curve with a large enough effect; inconclusive = small, poorly fitted or top-dose-only effect; inactive = flat fitted curve, though single readings scatter.
test system: astro; test: Drug repurposing screens with cells derived from glioblastoma tumor samples (AID 1345199); conditions: viability, ATP luminescence, 48 h; series mostly up to 45.9 µM; note: nearly all actives have a fitted effect of over 40% in size
Method: CD133+ cells were isolated from GBM patient biopsies and cultured as neurospheres. Neurospheres from four patients were used to screen the NCATS pharmaceutical collection (NPC) library of approved drugs and bioactive compounds. […] The neurospheres were incubated with drugs for 48 hours in 1536-well format, then assayed with an ATP content cell viability assay. […] These hits were cherry picked to confirm activity in the four original GBM lines screened plus three other slower growing GMB lines (unable to yield enough cells for a full primary screen). Variable activities of the confirmed primary hits in the different GBM patient lines were observed. The patient line 206 responded to the greatest number of compounds and line 923 responded to the least amount of active compounds.
Potency is the fitted concentration of half-maximal effect.

Compound | Potency
COc1cc(C(=O)NS(=O)(=O)c2ccccc2C)ccc1Cc1cn(C)c2ccc(NC(=O)OC3CCCC3)cc12 | inactive
C=CC(=O)Nc1cc2c(Nc3ccc(F)c(Cl)c3)ncnc2cc1OCCCN1CCOCC1 | 11.2 µM (active)
COC(=O)C1=C(C)NC(C)=C(C(=O)OCCN2CCN(C(c3ccccc3)c3ccccc3)CC2)C1c1cccc([N+](=O)[O-])c1 (stereo not drawn) | inactive
O=c1[nH]c(=O)n(C2CCCO2)cc1F (stereo not drawn) | inactive
COc1c(N2C[C@@H]3CCCN[C@H]3C2)c(F)cc2c(=O)c(C(=O)O)cn(C3CC3)c12 | inactive
COc1ccc(CC2c3cc(OC)c(OC)cc3CC[N+]2(C)CCC(=O)OCCCCCOC(=O)CC[N+]2(C)CCc3cc(OC)c(OC)cc3C2Cc2ccc(OC)c(OC)c2)cc1OC (stereo not drawn) | inactive
CC1(C)O[C@@H]2C[C@@H]3[C@H]4C[C@@H](F)C5=CC(=O)C=C[C@]5(C)[C@@]4(F)[C@@H](O)C[C@]3(C)[C@]2(C(=O)CO)O1 | inactive
O=C(O)CO.[NH2-].[NH2-].[Pt+2] | inactive
CC=CC1=C(C(=O)O)N2C(=O)[C@H](NC(=O)[C@H](N)c3ccc(O)cc3)[C@@H]2SC1 | inactive
CC(=O)SC[C@@H](C)C(=O)N1CCC[C@H]1C(=O)N[C@@H](Cc1ccccc1)C(=O)O | inactive
Nc1ccn([C@@H]2CS[C@H](CO)O2)c(=O)n1 | inactive
Cc1nc2ccc(CN(C)c3ccc(C(=O)N[C@@H](CCC(=O)O)C(=O)O)s3)cc2c(=O)[nH]1 | inactive
CN1c2cc(O)c(N=NC(N)=O)cc2CC1S(=O)(=O)O (stereo not drawn) | inactive
C=C1C(=CC=C2CCC[C@]3(C)[C@@H]([C@H](C)C=C[C@H](C)C(C)C)CC[C@@H]23)C[C@@H](O)C[C@@H]1O | 25.1 µM (active)
C[C@H]1C[C@@H]2[C@@H]([C@@H](O)C[C@@]3(C)[C@H]2CC[C@]3(O)C(=O)CO)[C@@]2(C)C=CC(=O)C=C12 | inactive
CC[C@H]1CN2CCc3cc(OC)c(OC)cc3[C@H]2C[C@@H]1C[C@@H]1NCCc2cc(OC)c(OC)cc21 | 0.447 µM (active)
COC(=O)[C@]12CCC(C)(C)C[C@@H]1[C@@H]1C(=O)C=C3[C@@]4(C)C=C(C#N)C(=O)C(C)(C)[C@@H]4CC[C@@]3(C)[C@]1(C)CC2 | 3.16 µM (active)
COC(=O)C[C@](O)(CCCC(C)(C)O)C(=O)O[C@@H]1C(OC)=C[C@]23CCCN2CCc2cc4c(cc2[C@H]13)OCO4 | 0.251 µM (active)
